Shown are actives, neighbours in structure and some others; about 3.1% of the full set was active somewhere.
Anthrax LF inh2 = blocks Bacillus anthracis lethal factor protease. multiplex microsphere protease cleavage assay, LF. inhibition, % at 10 µM. AID 588501. P15917. 360,000 compounds, 0.12% hits
Target sequence (P15917 whole entry, looked up): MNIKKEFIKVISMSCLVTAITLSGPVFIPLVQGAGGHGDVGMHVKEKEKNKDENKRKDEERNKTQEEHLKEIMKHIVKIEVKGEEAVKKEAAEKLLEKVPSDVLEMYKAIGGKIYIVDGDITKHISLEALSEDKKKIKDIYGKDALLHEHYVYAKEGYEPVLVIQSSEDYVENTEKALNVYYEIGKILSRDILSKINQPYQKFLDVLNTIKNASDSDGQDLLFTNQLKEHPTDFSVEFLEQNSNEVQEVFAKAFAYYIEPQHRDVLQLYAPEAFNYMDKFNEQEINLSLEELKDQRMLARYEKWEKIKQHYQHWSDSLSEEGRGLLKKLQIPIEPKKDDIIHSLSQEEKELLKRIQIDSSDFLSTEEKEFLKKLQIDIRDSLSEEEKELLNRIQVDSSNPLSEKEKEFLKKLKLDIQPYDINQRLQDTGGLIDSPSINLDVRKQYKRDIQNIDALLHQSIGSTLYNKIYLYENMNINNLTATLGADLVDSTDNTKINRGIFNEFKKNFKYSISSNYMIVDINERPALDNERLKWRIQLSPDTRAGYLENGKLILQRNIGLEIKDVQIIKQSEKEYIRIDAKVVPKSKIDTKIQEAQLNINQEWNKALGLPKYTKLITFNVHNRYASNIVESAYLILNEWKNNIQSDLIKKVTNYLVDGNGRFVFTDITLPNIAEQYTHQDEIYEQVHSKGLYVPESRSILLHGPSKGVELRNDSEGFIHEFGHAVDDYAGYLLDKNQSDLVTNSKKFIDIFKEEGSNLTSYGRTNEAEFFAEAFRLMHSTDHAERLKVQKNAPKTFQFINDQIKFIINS
BoNT F protease = blocks Botulinum neurotoxin F light chain protease; Multiplex microsphere protease cleavage assay, flow cytometry; inhibition, % at 10 µM; 360,000 compounds, 0.22% hits; AID 588497; in the data active = inhibition above about 35%, passing the limit was not always enough; inconclusive = no clear call, values can overlap the other calls
SSB-PriA inh = K. pneumoniae PriA-SSBct interaction inhibition. inhibition, % at 33 µM. AID 1272365. 430,000 compounds, 0.6% hits. AlphaScreen SSBct-PriA binding, biotinylated peptide; in the data active = inhibition mostly above about 37%, no sharp cut-off; inactive = mostly below about 20%
BoNT-A LC inh2 = BoNT A light chain protease inhibition; 360,000 compounds, 0.17% hits; AID 588499; multiplex microsphere protease substrate cleavage, flow cytometry; inhibition, % at 10 µM
Autofluor counter = counter-screen for toxin protease inhibitors: compound fluorescence; compound autofluorescence counterscreen, microsphere flow cytometry; stronger effect = higher value; fluorescence intensity (concentration not given with the values); 360,000 compounds, 3.1% hits; in the data active = fluorescence intensity above about 16000; inconclusive = no clear call, values can overlap the other calls
Numbers stand for hits; - = inactive; ? = inconclusive; . = not tested or not shown; + = active, no number; ! = a repeat was not active. Cut-off read from the data, not from the text of the source, unless noted: active = inhibition above about 30%; inconclusive = no clear call, values can overlap the other calls; inactive = below that.

SMILES	Anthrax LF inh2	BoNT F protease	SSB-PriA inh	BoNT-A LC inh2	Autofluor counter
O=C(Cc1cccs1)N1CCc2ncncc2C1	.	.	-	.	.
O=C(COc1ccccc1F)c1ccc(O)cc1O	-	-	-	-	20781
COc1ccc(NC(=O)C(c2cc3c(cc2[N+](=O)[O-])OCO3)N(C)Cc2ccccc2)cc1 (stereo not given)	-	-	46.7	-	-
CCc1ccc(C(=O)CSc2n[nH]c(C)n2)cc1	-	-	-	-	21979
CCC(C)NC(=O)CCC(=O)Nc1ccc2nc(N3CCOCC3)cc(C)c2c1 (stereo not given)	-	-	-	-	-
O=C(Cc1ccc(F)cc1F)Nc1ccn2nccc2c1	.	.	-	.	.
COc1ccc(CN2CN=C(Nc3nc4ccccc4s3)NC2)cc1	-	-	-	-	23311
CCCNS(=O)(=O)c1ccc(NC(=O)c2cccnc2)cc1	-	-	-	-	20443
C=C(C)C1CC=C(C)C(=NNC(=O)COc2cccc(C)c2)C1 (stereo not given)	.	.	-	.	.
O=C(CSc1nc2ccccc2s1)c1cc2ccccc2o1	-	-	-	-	23696
COc1ccc(CCNC(=O)c2cc(=O)c(OCc3ccc(F)cc3)c[nH]2)cc1OC	.	.	-	.	.
Nn1c(SCC(=O)Nc2ccc(F)cc2)nnc1-c1ccccn1	-	-	-	-	-
O=C(NC(=S)N1CCN(c2ccc(C(F)(F)F)cc2[N+](=O)[O-])CC1)c1cccs1	-	-	51	-	-
Cn1cc(-c2cccs2)nc1CCNC(=O)Cc1ccc(F)cc1	.	.	-	.	.
Nn1c(SCC(=O)Nc2ccc(Oc3ccccc3)cc2)nnc1C1CC1	-	-	-	-	-
Cc1cc(=O)[nH]c(N2CCN(Cc3ccccc3)CC2)n1	-	-	-	-	-
CCOC(=O)C(Sc1nnc2c3ccccc3n(CC)c2n1)C(=O)OCC	-	-	-	-	16233
O=[N+]([O-])c1ccc(Nc2ccccc2Cl)c2nonc12	.	.	59	.	.
Cc1oncc1C(=O)NCc1cc(C2CC2)n(C)n1	.	.	-	.	.
COC(=O)NC1CSCC1OC(=O)CN1C(=O)c2ccccc2C1=O (stereo not given)	-	-	-	-	20984
Cc1ccc(S(=O)(=O)CCC(=O)OCC(=O)NC(=O)c2ccccc2)cc1	-	-	-	-	40297
CCOc1cc(C(c2c(C)[nH][nH]c2=O)c2c(C)[nH][nH]c2=O)ccc1OCc1ccc([N+](=O)[O-])cc1	-	-	-	-	22205
Cc1nnsc1C(=O)NCC(O)Cn1ccccc1=O (stereo not given)	.	.	-	.	.
COc1ccc(CCC(=O)N2CCN(C3CCCCC3)CC2)cc1	-	-	-	-	20796
CCSc1cc(C)nc2c(-c3ccc(Cl)cc3)c(C)nn12	-	-	-	-	20908
SMILES	Anthrax LF inh2	BoNT F protease	SSB-PriA inh	BoNT-A LC inh2	Autofluor counter
CCOC(=O)CC(C)(C)C(C)=NNc1ccc([N+](=O)[O-])cc1[N+](=O)[O-]	.	.	44.0	.	.
COc1ccccc1NC(=O)N1CCC[C@H](Cc2nc(-c3cnccn3)no2)C1	.	.	-	.	.
Cc1nc2ncnn2c(N2CCN(C(=O)Cc3cccs3)CC2)c1C	-	-	-	-	22223
Cn1c(SCCOc2cccc(Cl)c2)nnc1-c1ccncc1	-	-	-	-	-
O=C(CCC1CCCCC1)NNC(=O)NC12CC3CC(CC(C3)C1)C2	-	-	-	?	23967
Cc1sc2ncn(-n3cccc3)c(=O)c2c1C	.	.	-	.	.
O=C(CCc1ccccc1)Nc1cccnc1Cl	?	66	-	-	-
Cc1cccc(NC(=O)C(Br)C(C)C)c1 (stereo not given)	.	.	-	.	.
CC(C)(C)NC(=O)CN(C(=O)C1(C)CC(=O)N=C2C=CC=CN21)C1CCCC1 (stereo not given)	-	-	-	-	23762
CCOc1ccc(C(c2c(C)[nH][nH]c2=O)c2c(C)[nH][nH]c2=O)cc1OC	-	-	-	-	-
O=C1CC(N2CCN(Cc3ccccc3)CC2)C(=O)N1c1ccccc1 (stereo not given)	-	-	-	-	23947
COc1ccc(S(=O)(=O)N2CCCOC2CNC(=O)C(=O)NCCc2c[nH]c3ccccc23)cc1OC (stereo not given)	.	.	-	.	.
COc1ccc(NC(=O)CSc2ncn(-c3ccccc3)n2)cc1Cl	-	-	-	-	19084
CCOC(=O)c1sc(NC(=O)c2c(F)cccc2F)nc1C	.	.	-	.	.
CCCn1nnnc1NC(=O)c1cc(Cl)ccc1Cl	-	-	-	-	-
CCCOc1ccc(-c2nc(C#N)c(N3CCN(CC)CC3)o2)cc1	-	-	-	-	-
COCCCNC(=S)NNC(=O)c1ccccn1	-	-	81.6	-	-
Cc1nn(Cc2ccc(Cl)c(Cl)c2)c(C)c1NC(=O)c1cc(-c2ccco2)on1	-	-	-	-	21457
Brc1ccc(-c2nn3c(-c4ccccn4)nnc3s2)o1	-	-	93	-	-
CCOC(=O)c1ccc(N2C(=O)CC(N3CCN(Cc4ccccc4)CC3)C2=O)cc1 (stereo not given)	-	-	-	-	-
COC1(C)CC2C(CC1OC(=O)c1cc([N+](=O)[O-])cc([N+](=O)[O-])c1)C2(C)C (stereo not given)	-	-	73.8	-	-
CCSc1ccccc1C(=O)Nc1cccnc1	-	-	-	?	23629
CCN1C(=O)/C(=C2/C(=O)N(CC(=O)Nc3c(C)n(C)n(-c4ccccc4)c3=O)c3ccccc32)SC1=S	.	.	-	.	.
Cc1nnc(C2CCN(C(=O)c3cc(-c4ccc(F)cc4)n[nH]3)CC2)s1	.	.	-	.	.
Cc1cc(C)nc(SCC(=O)Nc2ccc(S(=O)(=O)N3CCCCC3)cc2)n1	-	-	-	-	16364
SMILES	Anthrax LF inh2	BoNT F protease	SSB-PriA inh	BoNT-A LC inh2	Autofluor counter
C[C@H](O)CN1CCN(C(=O)NCCc2ccccc2)CC1	.	.	-	.	.
O=C(Nc1cccc(C(F)(F)F)c1)c1cc(-c2ccco2)on1	-	-	-	-	-
Nc1c(-c2cccs2)cnn1-c1nc(-c2ccc(Cl)cc2Cl)cs1	-	-	-	?	23441
O=[N+]([O-])c1ccccc1NC(=S)NN=Cc1ccc(O)c(O)c1	.	.	41.7	.	.
Oc1ccc(CNc2ccccc2F)c2cccnc12	-	-	-	-	-
COC(CNC(=O)CSCc1ccccc1)c1ccc(C)s1 (stereo not given)	.	.	-	.	.
COC(=O)c1cc(NC(=O)CSc2nncn2C)cc(C(=O)OC)c1	-	-	-	-	20871
COc1cc(Br)cc(CN2CCN(C/C=C/c3ccccc3)CC2)c1O	-	-	-	-	-
Cc1ccc(Cl)cc1S(=O)(=O)NCCc1ccc2c(c1)CCCN2C	.	.	59	.	.
O=C1CSC(=Nc2cc(Cl)ccc2Cl)N1	-	-	-	-	22505
O=C(CCCn1c(=S)[nH]c2ccsc2c1=O)NCc1ccco1	-	-	-	-	19127
CCC(C)Nc1c([N+](=O)[O-])cc(C(C)(C)C)cc1[N+](=O)[O-] (stereo not given)	.	.	116.9	.	.
Cc1nc(CC#N)cs1	.	.	-	.	.
CCOc1cc(/C=N\NC(=O)c2ccc(C)nc2)cc([N+](=O)[O-])c1O	-	-	.	-	19947
COc1ccc(C)cc1S(=O)(=O)NCC1CCN(C(C)C)CC1	.	.	-	.	.
Cc1ccc(S(=O)(=O)N2CCN(CC(=O)NC3CCCc4ccccc43)CC2)cc1C (stereo not given)	-	-	-	-	21955!
O=C(Nn1cnc2c(cnn2-c2cccc(Cl)c2)c1=O)c1ccccc1C(F)(F)F	.	.	-	.	.

Screening results: PubChem, several laboratories
